Reference: ChEMBL document CHEMBL4513216, “Probing the Open Global Health Chemical Diversity Library for Multistage-Active Starting Points for Next-Generation Antimalarials” (ACS Infect Dis, 2020)
Among all 69,000 compounds or so, about 8,600 (12%) showed an effect of 50% or more. The sample as a whole holds a higher share of strong results than the screen did.

Test system: Plasmodium berghei
Assay: Screen against P. berghei liver stage (PbLuc), transformed with Luciferase, at 10uM
Assay type: functional, HepG2
Details: tested at 10 uM

| SMILES | INHIBITION |
| --- | --- |
| Cc1nc(CCNCc2c(C)nn(C)c2N2CCOCC2)cs1 | -1% |
| COCC(NC(=O)c1ccc[nH]1)c1cccc(C(F)(F)F)c1 (configuration not stated) | 51.3% |
| Cc1cncc(C(=O)N2CCc3ncc(Cn4cccn4)n3CC2)c1 | 10.5% |
| Cc1ccn(-c2ccc(N3CCCN(Cc4ccccc4)CC3)nn2)n1 | 6.39% |
| COc1ccc(-c2ccnc3nc(N4CCCC4)[nH]c(=O)c23)cc1OC | 40% |
| Cc1cccc(-c2noc(CN3CCC(c4ccn[nH]4)CC3)n2)c1 | -39.6% |
| CCN(CC(F)(F)F)C(=O)C1CCCN(Cc2cscn2)C1 (configuration not stated) | -116% |
| CN1C(=O)CCC12CCCN(C(=O)c1ccncc1F)C2 (configuration not stated) | -12.2% |
| CC(=O)Nc1cccc(C(=O)N2CCc3c(nc(N(C)C)[nH]c3=O)C2)c1 | 41.5% |
| Cc1ccc(CN2CC(O)CN(C(=O)OCC(C)C)CC2=O)cc1 (configuration not stated) | 18.4% |
| Cc1csc(C2(NC(=O)CCc3ccncc3)CCCC2)n1 | 20% |
| Cc1ccc(C(=O)NC(CN2CCCC2=O)c2ccccc2)cn1 (configuration not stated) | 15.3% |
| COc1ccc(C(=O)NC2CC2)c(OC2CCN(C(C)CO)CC2)c1 (configuration not stated) | 76.6% |
| CNC(=O)NC(=O)CN1CCc2c(Br)ccc(F)c2C1 | -34.8% |
| c1cncc(OCC2CN(Cc3nccs3)Cc3nccn3C2)c1 (configuration not stated) | 8.52% |
| CC(C)N1CCCN(c2nc(-c3cccnc3)nc3c2cnn3C)CC1 | 86.6% |
| CN(C)C(=O)CNC(=O)c1ccc(Cl)cc1F | -12.6% |
| CN(Cc1nc2ccccc2o1)CC1CCCN1c1cccnn1 (configuration not stated) | 55% |
| CNc1ccnc(NCCC(=O)Nc2ccccc2C)n1 | 28.4% |
| CC(NCc1ccccn1)c1cc2c(cc1Br)OCCO2 (configuration not stated) | 47.4% |
| Cn1cccc1C(=O)N1CC[C@H]2C[C@@H](c3ccncn3)O[C@@H]2C1 | 41.5% |
| Cc1cccc(N2CCC3(CCCN(C(=O)c4cccnc4)C3)CC2)n1 | -1.26% |
| Cc1ccc(NC(=O)CN[C@H](C(N)=O)C(C)C)cc1F | 10.7% |

| SMILES | INHIBITION |
| --- | --- |
| Cn1cc(CC2CC(=O)N(Cc3ccc(OC(F)F)cc3)C2=O)cn1 (configuration not stated) | 16.6% |
| C[C@@H]1C(=O)NC[C@H]2CN(CCc3ccccc3)C[C@H]21 | 26.6% |
| COc1ccc2c(c1)OC1(CCN(Cc3ccc(C)cc3)CC1)CC2=O | 31.2% |
| CCC(C)NC(=O)c1ccc(NC(=O)CCc2ccncc2)c(C)c1 (configuration not stated) | 39% |
| O=C(c1cc[nH]n1)N1CCCC1C1CCN(Cc2ccccc2)CC1 (configuration not stated) | 37.9% |
| Cc1c(-c2ccccc2)ncn1CC(c1cccnc1)N1CCOCC1 (configuration not stated) | 37.2% |
| Cc1cc(C)c2nc(CN(C)C(C)c3ccncn3)cc(O)c2c1 (configuration not stated) | -33.3% |
| Cc1ccccc1N1CCCN(C(=O)c2cn(C)c3ccccc23)CC1 | -2.13% |
| O=C(c1cc[nH]n1)N1CCCC(c2cc(C(F)(F)F)[nH]n2)C1 (configuration not stated) | 25.1% |
| CC(=O)N1C[C@H](NC(=O)c2csc(C(C)C)c2)[C@@H](C(C)C)C1 | 51.1% |
| O=C(c1ccccn1)N1CCCC2(CCN(c3ccsc3)C2=O)C1 (configuration not stated) | 35.6% |
| O=C(CN1CCCCC1=O)N1CCC2(CC1)[C@H](O)C[C@@H]2O | 44% |
| CC(C)COC(C)C(=O)NCc1ccc(Cn2ccnc2)cc1 (configuration not stated) | 58.3% |
| Cc1ccc(C(=O)N2CCN(Cc3ccc(C#N)cc3)CC2)n1C | 54.4% |
| O=S(=O)(NCC1CCN(c2cnccn2)CC1)C1CC1 | 27.5% |
| Cc1c(NC(=O)c2cnc[nH]2)cccc1C(=O)NC(C)(C)C | 34.5% |
| CO[C@@H]1CC[C@H]2[C@H]1OCCN2S(=O)(=O)C1CC1 | -15.2% |
| CCn1cc(NC(=O)NCC(c2ccc(OC)cc2)N(C)C)cn1 (configuration not stated) | 34.85% |
| Cc1occc1C(=O)N1Cc2nccn2CC(CN(C)C)C1 (configuration not stated) | 44.8% |
| COc1cc(N(C)Cc2cccc(-n3cccn3)c2)nc(N)n1 | 80% |
| O=C(CCN1CCCO1)NC1CCCN(CC2CCCCC2)C1 (configuration not stated) | 50.5% |
| Cc1cccc(CC(=O)Nc2cnn(C3CCOC3)c2)c1 (configuration not stated) | -13.6% |
| CN(C)C(=O)N1C[C@H]2CC[C@@H](C1)N(S(=O)(=O)c1cccnc1)C2 | -62.1% |

| SMILES | INHIBITION |
| --- | --- |
| CC1CN(C)CCN1C(=O)c1cnn(-c2cccc(Cl)c2)c1 (configuration not stated) | 74.4% |
| CC(C)(C)C(=O)N1C[C@H](c2ccsc2)[C@H]2CN(C3CCCC3)CC[C@H]21 | 34.1% |
| O=C(NCc1cnc2n1CCN(Cc1nccs1)CC2)C1CCC1 | 30.3% |
| CCOc1ccc(-c2c(-c3ccccc3)ncn2C2CCNC2)cn1 (configuration not stated) | 24.8% |
| O=C(Nc1nc2c(s1)CN(S(=O)(=O)C1CC1)CC2)c1cccc(Cl)c1 | 26% |
| Cc1cc(-c2cc3nc(C)c(C)c(NCC4COCCO4)n3n2)no1 (configuration not stated) | 8.57% |
| CCCc1cnc(C)nc1N1CCC(Cc2cccc(C(N)=O)c2)C1 (configuration not stated) | 52.2% |
| O=C1O[C@@H]2CN(Cc3ccccn3)C[C@@H]2N1CCCc1ccc(F)cc1 | 15.1% |
| CC(=O)NC1CCCc2c1[nH]c1ccc(F)cc21 (configuration not stated) | 62.4% |
| CSC(C)C(=O)NCc1ccnc(N2CCN(C)CC2)c1 (configuration not stated) | -11.98% |
| CCc1nnc(NC(=O)Cc2c(C)nc(C)[nH]c2=O)s1 | 13.75% |
| Cc1c2nnn(CC(=O)N(C)C)c(=O)c2nn1C | 69.4% |
| CN1CC2(CCN(C(=O)Cc3ccccn3)CC2)OCC1=O | -28.2% |
| OC(COc1ccccc1)CN1CCc2c(ncn2C2CC2)C1 (configuration not stated) | 5.97% |
| COCCOc1ccnc(-c2noc([C@@H]3CCCN3CC3CC3)n2)c1 | 18.4% |
| CSc1nsc(SCC(=O)c2cc3c(cc2Cl)NC(=O)C3)n1 | 18.4% |
| Cc1cnn(C2CN(c3ncnc4[nH]ccc34)C2)c1 | 15% |
| N#Cc1ccc(C2CC(=O)Nc3c(C(=O)O)nsc32)cc1 (configuration not stated) | -38.7% |
| O=C(NCCn1ccc(-c2ccccn2)n1)C1CCC1 | 14.3% |
| CCN(C(C)=O)C1CCN(c2nccc(CCC(F)(F)F)n2)C1 (configuration not stated) | 48.5% |
| Cn1c(Cn2ncc(N3CCCC3)cc2=O)nc2ccccc21 | 37.6% |
